Screens (PubChem BioAssay)
NOMO-1 viab: STK33 inhibitor candidate reducing NOMO-1 cell viability; 7.5% of 37,000 active; NOMO-1 AML viability, CellTiter-Glo luminescence, 72 h; inhibition, % (test concentration not listed); in the data active = inhibition above about 80%; inconclusive = no clear call, values can overlap the other calls
PD-1 reversal: activators reversing PD-1 mediated T-cell inhibition; primary human CD4 T cells, PD-L1 beads, CellTiter-Glo 96 h; 29,000 tested, under 10 active; activation, % (test concentration not listed); call rule not given here;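 also: 0% = median vehicle wells and 100% = positive control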
MITF inh: inhibitors of MITF; TRPM1 promoter luciferase, luminescence, 24 h; inhibition, % (test concentration not listed); 0.28% of 37,000 active; AID 2240; in the data active = inhibition above about 85%; inconclusive = no clear call, values can overlap the other calls; inactive = below about 68%;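 also: human melanocyte line stably carrying TRPM1 promoter luciferase reporter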
Shh pathway inh: Sonic Hedgehog pathway inhibition; Shh-LIGHT2 Gli-luciferase reporter, 30 h; inhibition, % (no concentration beside the values); 2.1% of 22,000 active; AID 2313;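 active = mean inhibition across valid replicates above about 65%, limit read from the data; inconclusive = mean under the limit, yet half or more replicates past it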;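 also: pathway switched on by Shh-conditioned medium diluted 1 in 25 in low serum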
* = called active by the depositor; ? = inconclusive; . = no result shown. The list is not random: actives were taken first. Their share in the collection is about 7.8%.

SMILES | NOMO-1 viab | PD-1 reversal | MITF inh | Shh pathway inh
O=C(CSCc1ccccc1Br)Nc1cccnc1 | 23 | . | -12 | .
CCOC(=O)C(C)Oc1ccc2c(-c3ccccc3)cc(=O)oc2c1 (configuration not stated) | 109* | -1 | -11 | 5
C[C@@H]1CN([C@@H](C)CO)C(=O)c2cccc(NS(=O)(=O)c3ccc(Cl)cc3)c2O[C@@H]1CN(C)S(=O)(=O)c1cccs1 | 85* | -4 | 10 | -46
COc1ccccc1OC(C)C(=O)NN (configuration not stated) | -1 | 2 | 3 | -11
COc1ccc2c(c1)O[C@@H]1COc3cc(OC)c(OC)cc3[C@@H]1C2=O | 52 | . | 110* | 32
COc1cc(CC(CO)C(CO)Cc2ccc(O)c(OC)c2)ccc1O (configuration not stated) | 10 | -1 | -6 | -34
C=CCn1c(SCC(=O)c2ccccc2)nnc1-c1sc2nc(C)cc(C)c2c1N | 6 | 1 | 13 | 35
C[C@@H]1CN([C@@H](C)CO)C(=O)c2cccc(NC(=O)Nc3ccc(C(F)(F)F)cc3)c2O[C@@H]1CN(C)Cc1ccc(Oc2ccccc2)cc1 | 95* | -11 | -12 | 24
C[C@H](CO)N1C[C@H](C)[C@H](CN(C)S(=O)(=O)c2ccc(Cl)cc2)Oc2c(NC(=O)CCCCCC(=O)Nc3ccccc3N)cccc2C1=O | 119* | 0 | 14 | .
C[C@@H]1CCCCO[C@H](CN(C)Cc2ccc(C(F)(F)F)cc2)[C@@H](C)CN([C@H](C)CO)C(=O)c2cc(NC(=O)Nc3ccc(C(F)(F)F)cc3)ccc2O1 | 113* | -2 | 0 | -41
Cc1c(NC(=O)COc2cc(Cl)c(Cl)cc2Cl)cccc1-c1nc2ccccc2o1 | 31 | 2 | -19 | .
CCOc1ccc2[nH]c(C)c(CCC(C)=O)c(=O)c2c1 | -10 | . | -16 | .
N#CN=C(N)c1sc2nc3c(cc2c1N)CCCCC3 | 63 | 1 | 21 | -148
Cn1c(SCC(=O)n2c3c(c4ccccc42)CCCC3)nnc1-c1ccco1 | 109* | -3 | 18 | .
C[C@@H]1CN([C@H](C)CO)C(=O)c2cccc(NC(=O)c3ccc(-c4nccs4)cc3)c2O[C@@H]1CN(C)Cc1ccc(C(F)(F)F)cc1 | 14 | -3 | -1 | 21
C=C[C@@]12COC(=O)C(=C)C1[C@@H](O)[C@H](C(=C)C(=O)OC)[C@@H](OC(=O)C(=C)CO)C2 (some centres not stated) | 116* | -16 | 5 | -3
CC1(C)Cc2c(sc3c2c2ncnn2c2nnc(SCC(=O)NCc4ccccc4)n32)CO1 | 19 | . | 13 | .
O=C(O)CC(C(=O)Nc1ccc(Cl)cc1)N1CCCCC1 (configuration not stated) | -8 | 3 | -6 | .
C[C@H](CO)N1C[C@H](C)[C@H](CN(C)Cc2ccc(Cl)c(Cl)c2)Oc2ccc(NC(=O)CCCCCC(=O)Nc3ccccc3N)cc2C1=O | 133* | -1 | 35 | .
C[C@H](CO)N1C[C@H](C)[C@H](CN(C)Cc2ccccc2)Oc2c(NC(=O)c3nc4ccccc4s3)cccc2C1=O | 45 | -4 | -1 | 15
CS(=O)(=O)N1CCN(CC(O)Cn2c3ccc(Cl)cc3c3cc(Cl)ccc32)CC1 (configuration not stated) | 20 | . | -10 | .
COc1ccccc1OCCSc1n[nH]c2nc3ccccc3n12 | 7 | 0 | -14 | .
COc1ccc(N=Cc2c(O)ccc3oc4c(c23)CCCC4)cc1 | 99* | 0 | 10 | 0
CC1=C(/C=C/C(C)=C/C=C/C(C)=C\C(=O)O)C(C)(C)CCC1 | 71 | . | -118 | 82*
Cc1ccccc1OCCn1c(C(C)O)nc2ccccc21 (configuration not stated) | 27 | . | 10 | .
SMILES | NOMO-1 viab | PD-1 reversal | MITF inh | Shh pathway inh
C[C@@H]1C[C@H]2[C@@H]3CCC4=CC(=O)C=C[C@]4(C)[C@@]3(Cl)[C@@H](O)C[C@]2(C)[C@@]1(OC(=O)c1ccco1)C(=O)CCl | 114* | -7 | -2 | 23
CC(C)C1NC(=O)/C(=C/c2cnc[nH]2)NC1=O (configuration not stated) | . | . | . | -49
CC(=O)Nc1ccc(C(=O)CSc2nc(C)cc(=O)[nH]2)cc1 | 24 | -2 | -3 | -7
Cc1cc(C)n(C(=O)c2ccc(COc3c(F)c(F)cc(F)c3F)o2)n1 | 36 | . | -20 | .
Cc1cc(C(=O)Nc2cccc3c2O[C@@H](CN(C)Cc2ccc(-c4ccccc4)cc2)[C@H](C)CN([C@@H](C)CO)C3=O)n(C)n1 | 46 | -1 | 49 | 25
Cc1ccc(S(=O)(=O)Nc2cccc3c2O[C@@H](CN(C)Cc2ccc(C(F)(F)F)cc2)[C@@H](C)CN([C@H](C)CO)C3=O)cc1 | 90* | -4 | 22 | 13
Cc1ccc(S(=O)(=O)N(C)C[C@@H]2Oc3c(NC(=O)NC4CCCCC4)cccc3C(=O)N([C@@H](C)CO)C[C@@H]2C)cc1 | 26 | . | 32 | 100*
COc1ccc(NC(=O)CNC(=O)c2ccco2)cc1 | 34 | . | -58 | .
CCOC(=O)c1ccc(SC)cc1OC | 3 | -1 | -28 | -26
Cn1cc(C2=C(c3cn(CCCSC(=N)N)c4ccccc34)C(=O)NC2=O)c2ccccc21 | 142* | -9 | 68 | 44
NC(=O)CSc1nnc(-c2ccncc2)n1-c1cccc(C(F)(F)F)c1 | 26 | 0 | -10 | .
CCOC(=O)C1=C(C)NC(=S)NC1c1ccc(-c2ccccc2Cl)o1 (configuration not stated) | 36 | -3 | 11 | 6
CC(C)NC(=O)N(C)C[C@H]1OCCCC[C@@H](C)Oc2ccc(NS(=O)(=O)c3cn(C)cn3)cc2C(=O)N([C@H](C)CO)C[C@@H]1C | -2 | 2 | -3 | 72*
CCOC(NC(=O)Nc1ccc(Br)cc1)(C(F)(F)F)C(F)(F)F | 108* | 1 | -1 | -30
C=C1C2CCC3[C@]4(C)CCC[C@@](C)(C(=O)O)C4CC[C@]3(C2)[C@H]1OC(C)=O (some centres not stated) | 32 | 1 | 6 | -12
NNC(=O)c1cccc(Cn2cccn2)c1 | -17 | 0 | -8 | -2
